Measurements taken from the OligoGym collection.

Target: CCDC56
Assay: pooled miR-30 sensor sort-seq; sequence = guide strand
Conditions: shRNA
Note: reference of the scale not given here.

Q: Which sensor-assay potency score (higher = more potent) does the source give for TTGCCAGAGCTCGGGCTCGGGC here?
A: Its sensor-assay potency score (higher = more potent) is -1.79.

Q: With TTGCTCGGGTGTCAGCTTCTCC as the sequence, how does the sensor-assay potency score (higher = more potent) read?
A: Its sensor-assay potency score (higher = more potent) is -1.07.

Q: With ACCATAAATAGCCAACACCAGG as the sequence, how does the sensor-assay potency score (higher = more potent) read?
A: The sensor-assay potency score (higher = more potent) was -2.43.

Q: Which sensor-assay potency score (higher = more potent) does the source give for TCGAGTAGAAGGTGTAACCATA here?
A: The sensor-assay potency score (higher = more potent) was -1.07.

Q: Which sensor-assay potency score (higher = more potent) does the source give for TAAATAGCCAACACCAGGGCCC here?
A: Its sensor-assay potency score (higher = more potent) is 0.333.

Q: How did the sensor-assay potency score (higher = more potent) turn out when TCGGGTGTCAGCTTCTCCCGAG was run?
A: The sensor-assay potency score (higher = more potent) was -0.206.

Q: Which sensor-assay potency score (higher = more potent) does the source give for TGGGAAATCGAGTAGAAGGTGT here?
A: The sensor-assay potency score (higher = more potent) was 0.0738.

Q: Which sensor-assay potency score (higher = more potent) does the source give for ATCTAGGAAACGCTCCTGGGAA here?
A: Its sensor-assay potency score (higher = more potent) is -1.12.

Q: With TAGCTCATCTAGGAAACGCTCC as the sequence, how does the sensor-assay potency score (higher = more potent) read?
A: Its sensor-assay potency score (higher = more potent) is -0.33.

Q: How did the sensor-assay potency score (higher = more potent) turn out when TCATCTAGGAAACGCTCCTGGG was run?
A: The sensor-assay potency score (higher = more potent) was -1.24.

Target: CCDC72
Assay: as above
Conditions: shRNA

Q: With TTGTTTCTGCTTGAAAGCCTTA as the sequence, how does the sensor-assay potency score (higher = more potent) read?
A: Its sensor-assay potency score (higher = more potent) is -0.0976.

Q: With TTCCTCGTCCATCTCCTTGGCC as the sequence, how does the sensor-assay potency score (higher = more potent) read?
A: Its sensor-assay potency score (higher = more potent) is -0.547.

Q: For TTAAATGTACAACAGCTCCAAG, which sensor-assay potency score (higher = more potent) is on record?
A: Its sensor-assay potency score (higher = more potent) is -1.04.

Q: TCTTCCTCGTCCATCTCCTTGG was tested. Which sensor-assay potency score (higher = more potent) did it give?
A: The sensor-assay potency score (higher = more potent) was -0.456.

Q: Which sensor-assay potency score (higher = more potent) does the source give for TTATTCTTAAATGTACAACAGC here?
A: The sensor-assay potency score (higher = more potent) was -0.855.

Q: How did the sensor-assay potency score (higher = more potent) turn out when TCTGCTTGAAAGCCTTATCTTC was run?
A: The sensor-assay potency score (higher = more potent) was -0.819.

Q: TTTGTTTCTGCTTGAAAGCCTT was tested. Which sensor-assay potency score (higher = more potent) did it give?
A: Its sensor-assay potency score (higher = more potent) is -0.585.

Q: ATCTTCCTCGTCCATCTCCTTG was tested. Which sensor-assay potency score (higher = more potent) did it give?
A: The sensor-assay potency score (higher = more potent) was -1.81.

Q: Which sensor-assay potency score (higher = more potent) does the source give for TTATCTTCCTCGTCCATCTCCT here?
A: The sensor-assay potency score (higher = more potent) was 0.315.

Q: Which sensor-assay potency score (higher = more potent) does the source give for TTCAGTGGCTTCTTCTTGCCAC here?
A: The sensor-assay potency score (higher = more potent) was 0.0626.

Target: CCDC77
Assay: as above
Conditions: shRNA

Q: With TAGCTCTTTGATTTTGTTCTGA as the sequence, how does the sensor-assay potency score (higher = more potent) read?
A: The sensor-assay potency score (higher = more potent) was 0.252.

Q: How did the sensor-assay potency score (higher = more potent) turn out when TTTTTCTCTTGTACTAACTTAT was run?
A: Its sensor-assay potency score (higher = more potent) is -0.944.

Q: Which sensor-assay potency score (higher = more potent) does the source give for TTTGGTGCTCTCATAGAGCAGT here?
A: The sensor-assay potency score (higher = more potent) was -0.0472.

Q: For TTGCAAAATACCTTCTTCCTAA, which sensor-assay potency score (higher = more potent) is on record?
A: Its sensor-assay potency score (higher = more potent) is -0.254.

Q: For TATGCTGTCCTTCACAAGCTTC, which sensor-assay potency score (higher = more potent) is on record?
A: The sensor-assay potency score (higher = more potent) was -1.33.

Q: TTTCTTCTTACACTGCACCCTA was tested. Which sensor-assay potency score (higher = more potent) did it give?
A: The sensor-assay potency score (higher = more potent) was -0.0389.

Q: How did the sensor-assay potency score (higher = more potent) turn out when TTATCTTTTTCAAGCATCCATG was run?
A: Its sensor-assay potency score (higher = more potent) is -1.19.

Q: For TAATATATTCACTTTGAGCATG, which sensor-assay potency score (higher = more potent) is on record?
A: Its sensor-assay potency score (higher = more potent) is -0.91.

Q: Which sensor-assay potency score (higher = more potent) does the source give for TTTCTTGTCTTCTAGCTCCCTG here?
A: Its sensor-assay potency score (higher = more potent) is -0.0804.

Q: Which sensor-assay potency score (higher = more potent) does the source give for TTAATATCTGTCTTAAAGCCTT here?
A: The sensor-assay potency score (higher = more potent) was -0.792.

Q: TTTCGTTTGAGTCTCTAGCGCC was tested. Which sensor-assay potency score (higher = more potent) did it give?
A: The sensor-assay potency score (higher = more potent) was -0.231.

Q: TTCTTGTCTTCTAGCTCCCTGA was tested. Which sensor-assay potency score (higher = more potent) did it give?
A: Its sensor-assay potency score (higher = more potent) is -1.06.

Target: CCL13
Assay: as above
Conditions: shRNA

Q: How did the sensor-assay potency score (higher = more potent) turn out when AAGGAGATCTTCTTACTGCTAA was run?
A: Its sensor-assay potency score (higher = more potent) is -0.229.

Q: For TATAATTCTGGACCCACTTCTC, which sensor-assay potency score (higher = more potent) is on record?
A: Its sensor-assay potency score (higher = more potent) is -0.771.

Q: How did the sensor-assay potency score (higher = more potent) turn out when TCTGAAGATGACAGCCTTCTGG was run?
A: Its sensor-assay potency score (higher = more potent) is -0.807.

Q: TTACTTAACACATAGTACATTT was tested. Which sensor-assay potency score (higher = more potent) did it give?
A: Its sensor-assay potency score (higher = more potent) is -1.04.

Q: TAAATGTGAAGCAGCAAGTAGA was tested. Which sensor-assay potency score (higher = more potent) did it give?
A: The sensor-assay potency score (higher = more potent) was -1.06.

Q: For TGCAAGGAGATCTTCTTACTGC, which sensor-assay potency score (higher = more potent) is on record?
A: Its sensor-assay potency score (higher = more potent) is -0.0125.

Q: Which sensor-assay potency score (higher = more potent) does the source give for TGAAGCAGCAAGTAGATGGGAC here?
A: Its sensor-assay potency score (higher = more potent) is -0.203.

Q: With TAACACATAGTACATTTTGAAT as the sequence, how does the sensor-assay potency score (higher = more potent) read?
A: The sensor-assay potency score (higher = more potent) was -1.62.
